The values that follow come from PubChem BioAssay (NCI).

SMILES strings stand for the structures. The panel holds about 83,000 compounds, 20% with a hit somewhere; the sample as a whole holds those more often.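 Assay: single dose, 48 h. Readout: percent growth (0 = no net growth; negative = cell death). Active: <10.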 Values without a mark were called inactive. Activity calls are given as the source filed them.

The subject of the first assay is T-47D breast. Briefly: NCI-60 one-dose screen, 48 h (100 = growth as untreated, 0 = no growth, -100 = all killed). Particulars: 10 µM unless noted.
As to `Cc1ccc(N)cc1[As]=[As]c1cc(N)ccc1C` (centres undefined), the growth was -41.9% (active).

`C/C(=N/OC(=O)N(C)C)c1cc(Cl)ccc1Cl`: the growth is 96.7%.

As to `CCC(C)[C@H]1O[C@]2(C=C[C@@H]1C)C[C@@H]1C[C@@H](C/C=C(\C)[C@@H](OC3C[C@H](OC)C(O[C@H]4C[C@H](OC)[C@@H](O)[C@H](C)O4)[C@H](C)O3)[C@@H](C)/C=C/C=C3\CO[C@@H]4[C@H](O)C(C)=C[C@@H](C(=O)O1)[C@]34O)O2` (some centres undefined), the growth was 0.0336% (active).

As to `CC1(C)N=C(N)N=C(N)N1c1ccc(CCCCc2ccc(S(=O)(=O)F)cc2)cc1`, the growth was 16.6%.

On to `Cc1ccc(C(=O)C2CN(C)CCC2(O)c2ccc(C)cc2)cc1` (centres undefined), for which the growth was 102%.

With `O=S(=O)(O)c1ccc(-c2ccc([As](=O)(O)O)cc2)cc1`, the growth was 89.5%.

Regarding `O=C1NC(=O)C(CN2C(=O)C3(c4ccccc42)[C@H](Cl)C(=O)N3c2ccccc2)C(=O)N1` (some centres undefined), the growth was 38.1%.

Take `O=[N+]([O-])c1cc([N+](=O)[O-])c(Cl)c(Cl)c1Cl`: the growth was -27.9% (active).

In the case of `C=CCC1(CC)C(=O)NC(=S)NC1=O`, the growth was 100%.

For `C/C(=N/OC(=O)N(C)C)c1ccc(Cl)cc1Cl`, the growth is 96.7%.

On to `CCC[CH2][Sn]([CH2]CCC)([CH2]CCC)[O]C(=O)CC`, for which the growth is -74.4% (active).

Consider `O=C(NCc1ccc([N+](=O)[O-])cc1)Nc1ccc(S(=O)(=O)F)cc1`, for which the growth is 57%.

As to `n1nc(-c2nonc2-c2nn[nH]n2)n[nH]1`, the growth is 105%.

Take `CNC(=O)Oc1ccccc1-c1ccccc1`: the growth is 105%.

For `CC1(C)N=C(N)N=C(N)N1c1ccc(OCCCCOc2ccc(S(=O)(=O)F)cc2)c(Cl)c1`, the growth was 25.9%.

On to `CCCCOC(=O)c1ccccc1C(=O)O.CCCCOC(=O)c1ccccc1C(=O)O.[Cu+2]`, for which the growth was 104%.

`O=[N+]([O-])c1ccc2cnn(CSP(=S)(c3ccccc3)c3ccccc3)c2c1`: the growth is 69.5%.

Take `NC(=O)C(Cl)Cl`: the growth was 103%.

Take `CCN(CC)c1ccc(C=C2C(=O)NC(=S)NC2=O)cc1`: the growth is 78%.

Take `Clc1ccc(SSC(Cl)(Cl)Cl)cc1`: the growth was 114%.

For `[O]=[Sn]([CH]1CCCCC1)[CH]1CCCCC1`, the growth was -86.7% (active).

Consider `ClCCN(CCCl)c1nc(Cl)c(C2CC(c3ccccc3)=NN2c2ccccc2)s1` (centres undefined), for which the growth was 66.3%.

For `CC(=O)C1CCC2C3CC=C4CC(OC(=O)Cc5ccc(N(CCCl)CCCl)cc5)CCC4(C)C3CCC12C` (centres undefined), the growth was 105%.

With `Cc1ccccc1O`, the growth is 94.9%.

For `O=[N+]([O-])c1ccccc1N1CCNCC1`, the growth is -4.84% (active).

As for `CC(=O)Nc1ccc(C=C2C(=O)NC(=O)NC2=O)cc1`, the growth is 106%.

The next assay has as its system BT-549 breast. Described as above. The note with it: 10 µM.
As for `ClCCN(CCCl)C(c1ccccc1)c1ccc(Cl)cc1` (centres undefined), the growth is 93.7%.

For the compound `CCCCn1cc(C(=O)/C(C#N)=C/c2cc3ccccc3nc2Cl)c2cc(OC)ccc21`, the growth is 91.7%.

Take `CCCCNCCc1ccccn1`: the growth was 98.2%.

Take `CC(=O)C1C(=O)N(C)C(=O)N(C)C1=O`: the growth is 106%.

Take `CC1(C)N=C(N)N=C(N)N1c1cccc(C(=O)Nc2cccc(S(=O)(=O)F)c2)c1`: the growth was 107%.

On to `C[C@]12CC[C@@H]3C4=C(CC[C@H]3[C@@H]1CC[C@@H]2O)CC(=O)CC4`, for which the growth is 122%.

For `Oc1ccccc1OB(Oc1ccccc1O)N(CCCl)CCCl`, the growth is 49.4%.

On to `COc1ccc(-c2ccc(OC)c(OC)c2OC)cc1`, for which the growth is 20.2%.

Consider `CC[C@@]1(C2O[C@@H](C3O[C@@](O)(CC)[C@H](C)C[C@@H]3C)C[C@@H]2C)CC[C@H]([C@]2(C)CCC3(C[C@H](O)[C@@H](C)[C@@H]([C@H](C)[C@@H](OC)[C@H](C)C(=O)O)O3)O2)O1` (some centres undefined), for which the growth was 32.5%.

With `CC1(C)N=C(N)N=C(N)N1c1ccc(CCCCc2ccc(S(=O)(=O)F)cc2)c(Cl)c1`, the growth is 46.2%.

In the case of `COc1ccc(C2=NN(c3ccccc3)C(c3sc(N(CCCl)CCCl)nc3Cl)C2)cc1` (centres undefined), the growth is 108%.

On to `N#CC1c2ccccc2C=CN1C(=O)c1ccc(N(CCCl)CCCl)cc1` (centres undefined), for which the growth is 89.8%.

Consider `CSc1ccccc1NP1(=O)OCC(C)([N+](=O)[O-])CO1` (centres undefined), for which the growth was 90.1%.

Take `Cc1ccc(N)cc1[As]=[As]c1cc(N)ccc1C` (centres undefined): the growth is -93.6% (active).

Consider `C/C(=N/OC(=O)N(C)C)c1cc(Cl)ccc1Cl`, for which the growth is 98.5%.

With `CCC(C)[C@H]1O[C@]2(C=C[C@@H]1C)C[C@@H]1C[C@@H](C/C=C(\C)[C@@H](OC3C[C@H](OC)C(O[C@H]4C[C@H](OC)[C@@H](O)[C@H](C)O4)[C@H](C)O3)[C@@H](C)/C=C/C=C3\CO[C@@H]4[C@H](O)C(C)=C[C@@H](C(=O)O1)[C@]34O)O2` (some centres undefined), the growth was -39.1% (active).

For `CC1(C)N=C(N)N=C(N)N1c1ccc(CCCCc2ccc(S(=O)(=O)F)cc2)cc1`, the growth was 48.7%.

Turning to `O=S(=O)(O)c1ccc(-c2ccc([As](=O)(O)O)cc2)cc1`, the growth is 106%.

For the compound `O=C1NC(=O)C(CN2C(=O)C3(c4ccccc42)[C@H](Cl)C(=O)N3c2ccccc2)C(=O)N1` (some centres undefined), the growth was 72.3%.

Take `O=[N+]([O-])c1cc([N+](=O)[O-])c(Cl)c(Cl)c1Cl`: the growth was 49.8%.

Regarding `C=CCC1(CC)C(=O)NC(=S)NC1=O`, the growth is 106%.

With `C/C(=N/OC(=O)N(C)C)c1ccc(Cl)cc1Cl`, the growth was 97%.

For `CCC[CH2][Sn]([CH2]CCC)([CH2]CCC)[O]C(=O)CC`, the growth was -98.5% (active).

With `O=C(NCc1ccc([N+](=O)[O-])cc1)Nc1ccc(S(=O)(=O)F)cc1`, the growth was 94.9%.

Take `n1nc(-c2nonc2-c2nn[nH]n2)n[nH]1`: the growth is 103%.

Take `CNC(=O)Oc1ccccc1-c1ccccc1`: the growth was 103%.

For `CC1(C)N=C(N)N=C(N)N1c1ccc(OCCCCOc2ccc(S(=O)(=O)F)cc2)c(Cl)c1`, the growth is 28.8%.

As for `CCCCOC(=O)c1ccccc1C(=O)O.CCCCOC(=O)c1ccccc1C(=O)O.[Cu+2]`, the growth is 105%.

`O=[N+]([O-])c1ccc2cnn(CSP(=S)(c3ccccc3)c3ccccc3)c2c1`: the growth is 69.7%.

In the case of `NC(=O)C(Cl)Cl`, the growth is 111%.

As to `CCN(CC)c1ccc(C=C2C(=O)NC(=S)NC2=O)cc1`, the growth is 98.5%.

On to `Clc1ccc(SSC(Cl)(Cl)Cl)cc1`, for which the growth is 121%.

Turning to `[O]=[Sn]([CH]1CCCCC1)[CH]1CCCCC1`, the growth was -99.3% (active).

In the case of `ClCCN(CCCl)c1nc(Cl)c(C2CC(c3ccccc3)=NN2c2ccccc2)s1` (centres undefined), the growth was 99.3%.

Take `CC(=O)C1CCC2C3CC=C4CC(OC(=O)Cc5ccc(N(CCCl)CCCl)cc5)CCC4(C)C3CCC12C` (centres undefined): the growth is 92%.

`Cc1ccccc1O`: the growth was 102%.

Turning to `O=[N+]([O-])c1ccccc1N1CCNCC1`, the growth was 111%.

`CC(=O)Nc1ccc(C=C2C(=O)NC(=O)NC2=O)cc1`: the growth was 112%.
